In the library only some 1.6% were active in any assay of this set; here they are far more common.
KCNQ2 inh – KCNQ2 (rat) channel inhibition | O88943 | CHO-K1 KCNQ2, FluxOR thallium flux, 20 min; active compounds read low | B-score at 10 µM | 1.1% of 310,000 active;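 active means fluorescence ratio B-score at most minus 3 library SDs, with starting brightness B-score within 2 library SDs, cut at about -5.5 in these data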
Target sequence (O88943 whole entry, looked up): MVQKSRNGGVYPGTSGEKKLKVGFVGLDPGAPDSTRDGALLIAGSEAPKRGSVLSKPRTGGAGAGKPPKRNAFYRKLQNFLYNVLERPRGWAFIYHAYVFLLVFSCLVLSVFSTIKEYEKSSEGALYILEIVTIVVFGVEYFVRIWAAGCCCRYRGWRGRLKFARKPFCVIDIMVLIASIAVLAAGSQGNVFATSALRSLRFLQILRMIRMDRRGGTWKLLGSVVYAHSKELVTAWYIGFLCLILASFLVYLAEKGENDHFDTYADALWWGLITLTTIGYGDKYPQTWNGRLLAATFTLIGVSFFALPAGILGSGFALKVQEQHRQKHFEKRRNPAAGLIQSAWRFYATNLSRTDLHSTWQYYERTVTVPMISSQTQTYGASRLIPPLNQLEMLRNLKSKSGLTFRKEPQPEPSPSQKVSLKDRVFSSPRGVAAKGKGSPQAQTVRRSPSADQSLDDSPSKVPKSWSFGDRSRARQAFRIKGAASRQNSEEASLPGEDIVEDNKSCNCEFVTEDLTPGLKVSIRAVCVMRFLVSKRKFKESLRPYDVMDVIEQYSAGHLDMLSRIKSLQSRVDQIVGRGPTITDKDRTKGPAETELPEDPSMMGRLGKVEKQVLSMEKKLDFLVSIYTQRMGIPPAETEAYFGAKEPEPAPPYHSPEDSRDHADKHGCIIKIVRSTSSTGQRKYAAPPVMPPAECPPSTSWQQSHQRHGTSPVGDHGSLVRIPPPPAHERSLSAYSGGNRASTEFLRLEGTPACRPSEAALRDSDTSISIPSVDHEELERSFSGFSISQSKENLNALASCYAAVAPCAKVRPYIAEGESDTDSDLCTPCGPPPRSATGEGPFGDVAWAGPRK
KCNQ2 pot – KCNQ2 (rat) channel potentiation. O88943. B-score at 10 µM. 0.54% of 310,000 active. CHO-K1 KCNQ2, FluxOR thallium flux fluorescence; active compounds read high;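 active means fluorescence ratio B-score at least 3 SD of library B-scores, with initial fluorescence B-score within 3 of them, cut at about 5.3 in these data; same plate scores as AID 2156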;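 further: B-score of peak minus minimum over baseline fluorescence ratio after K+ and Tl+ stimulus; positive B-score means potentiation of KCNQ2 with more thallium influx and brighter signal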
Kir21 confirm – confirmation of mouse Kir2.1 potassium channel inhibitors; shares compounds with KCNQ2 pot; Kir2.1-expressing cells, FluxOR thallium flux fluorescence; active compounds read low; 41% of 2,300 active; AID 2032; Tl flux remaining, % of negative control (active compounds read low), % at 10 µM;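 active means Primary-screen hit whose thallium flux fell at least 3 control SD below untreated wells in both duplicates, with normal baseline fluorescence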
HEK293 Tl flux – alters thallium flux in parental HEK293 cells, Kir2.1 counter-screen | shares compounds with KCNQ2 pot | FluxOR thallium flux fluorescence; 0% = unstimulated blank wells | FluxOR signal as % of negative control (100 = no effect), % at 10 µM | 19% of 2,300 active | AID 2105;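 active means dye signal at least 3 control SD above or below untreated wells in both duplicates, raw fluorescence within 3, either direction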;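 further: percent is based on the flux ratio of peak minus minimum fluorescence over baseline F0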
CHO-K1 Tl ctr – counter-screen for KCNQ2 potentiators: effect in parental CHO-K1 cells; shares compounds with KCNQ2 pot; FluxOR thallium flux fluorescence; zero = vehicle mean+3SD, 100% = vehicle-minus-blank window; activity increase over 3SD of controls, % at 10 µM; 43% of 1,200 active;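 active means signal rise of at least 3 SD above the untreated control mean, in both duplicate wells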;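 further: counter screen of KCNQ2 potentiator hits so any rise reflects channel-independent effects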
KCNQ1 sel pot – selectivity of KCNQ2 potentiators: effect on human KCNQ1; AID 2283; shares compounds with KCNQ2 pot; CHO KCNQ1 stable, FluxOR thallium flux fluorescence; beyond 3SD, as % of vehicle-control signal; activation over 3SD threshold, % at 10 µM; 28% of 1,200 active;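 active means fluorescence ratio rise of at least 3 SD of vehicle wells above their mean, in both replicate wells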
KCNQ2 pot confirm – confirmation of rat KCNQ2 potassium channel potentiators; CHO-KCNQ2 cells, FluxOR thallium flux fluorescence; potentiation, less the hit threshold, % at 10 µM; shares compounds with KCNQ2 pot; 68% of 1,200 active;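 active means fluorescence ratio rising 3 SD or more over the vehicle control mean in both replicates, plus primary screen hit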;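 further: peak minus minimum thallium fluorescence divided by baseline after K/Tl stimulus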
Kir2-1 sel – mouse Kir2.1 off-target activity of KCNQ2 potentiators | HEK293 Kir2.1, FluxOR thallium flux fluorescence | 2% of 1,200 active | activity over 3SD threshold, % at 10 µM | shares compounds with KCNQ2 pot;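 active means fluorescence ratio rise of at least 3 SD above the vehicle-control mean, seen in both replicates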
KCNQ2 W236L MoA – potentiates the retigabine-insensitive rat KCNQ2 W236L mutant channel; CHO KCNQ2-W236L, automated patch clamp current; 10% of 940 active; current increase over 3SD of negative controls (%), active compounds read high, % at 25 µM; shares compounds with KCNQ2 pot;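 active means current increase at least 3 SD of the untreated controls above them in both duplicate recordings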
Numbers stand for hits.

Screening Cc1nc(Nc2ccc(S(=O)(=O)N3CCCCC3C)cc2)c2nnn(Cc3ccccc3)c2n1 (configuration not stated) returned KCNQ2 inh inactive and KCNQ2 pot inactive.
`Cc1ccc(-c2nn(-c3ccccc3)cc2/C=N/O)cc1` gave KCNQ2 inh inactive, KCNQ2 pot 5.38, Kir21 confirm inactive, HEK293 Tl flux inactive, CHO-K1 Tl ctr inactive, KCNQ1 sel pot inactive, KCNQ2 pot confirm 15.1, Kir2-1 sel inactive and KCNQ2 W236L MoA inactive.
Screening CC(C)c1ccc(-n2c(-c3ccccc3)c[n+]3c2CCc2ccccc2-3)cc1 returned KCNQ2 inh -7.43, KCNQ2 pot inactive, Kir21 confirm 20.0% and HEK293 Tl flux inactive.
`Cc1cc(OCC(O)CN2CCc3ccccc3C2)cc(C(C)C)c1` (configuration not stated) gave KCNQ2 inh inactive, Kir21 confirm 53% and HEK293 Tl flux inactive.
For CCOCc1[nH]c(=S)[nH]c(=O)c1Cc1ccc(OCC(C)C)cc1 the results were KCNQ2 inh inactive.
`Cc1ccc2c(c1)N(CCCC(=O)NCCCN1CCCCC1)C(=O)CO2` gave KCNQ2 inh inactive and KCNQ2 pot inactive.
`O=C(c1ccco1)N1CCN(C(=O)c2cccc3c2C(=O)N(C2CCCCC2)C3)CC1` gave KCNQ2 inh inactive and KCNQ2 pot inactive.
For CCN(CC)CCN1C(=O)c2oc3ccccc3c(=O)c2C1c1cccc(Br)c1 (configuration not stated) the results were KCNQ2 inh inactive and KCNQ2 pot inactive.
Screening Cc1cc(C(=O)NC2CCCCC2C)c2ccccc2n1 (configuration not stated) returned KCNQ2 inh inactive.
For CCOc1ccc2nc(N3CCCCCC3)sc2c1 the results were KCNQ2 inh inactive and KCNQ2 pot inactive.
For CN(Cc1ccccc1F)C(=O)c1sccc1-c1ccccc1 the results were KCNQ2 inh inactive, Kir21 confirm 54% and HEK293 Tl flux inactive.
`CC(=O)Nc1ccc(S(=O)(=O)Nc2nc(C)nc3sc4c(c23)CCC4)cc1` gave KCNQ2 inh inactive.
For CC(C)n1c(O)c(N=NC(=O)c2ccccc2NS(=O)(=O)c2cccs2)c2ccccc21 the results were KCNQ2 inh inactive.
`Cc1ccc(CC(=O)NCC2CCCCC2)cc1` gave KCNQ2 inh inactive, KCNQ2 pot 7.5, Kir21 confirm inactive, HEK293 Tl flux inactive, CHO-K1 Tl ctr 47, KCNQ1 sel pot inactive, KCNQ2 pot confirm inactive and Kir2-1 sel inactive.
For CC(C)(C)CN1CCN(Cc2nc(-c3ccc(F)cc3)cs2)CC1CCO (configuration not stated) the results were KCNQ2 inh inactive.
`Cc1cnc(NC(=O)Nc2ccc(OCc3ccccc3)cc2)c(Br)c1` gave KCNQ2 inh inactive and KCNQ2 pot inactive.
For O=[N+]([O-])c1ccc(O)c(/C=N/Nc2ncnc3c2cnn3-c2ccccc2)c1 the results were KCNQ2 inh inactive and KCNQ2 pot inactive.
Screening COc1ccc(NC(=O)C23CCC(C)(C(=O)C2)C3(C)C)cc1 (configuration not stated) returned KCNQ2 inh inactive and KCNQ2 pot inactive.
Screening O=C(CC1CCC1)Nc1cccc2c([N+](=O)[O-])cccc12 returned KCNQ2 inh inactive, KCNQ2 pot 9.6, Kir21 confirm inactive, HEK293 Tl flux inactive, CHO-K1 Tl ctr inactive, KCNQ1 sel pot 56, KCNQ2 pot confirm 35, Kir2-1 sel inactive and KCNQ2 W236L MoA inactive.
For COc1ccc(-n2nnnc2SCC(=O)Nc2ccccc2F)cc1 the results were KCNQ2 inh inactive and KCNQ2 pot inactive.
For CCOC(=O)c1c(CSC(=N)N)n(C)c2cc(Br)c(OC(C)=O)cc12 the results were KCNQ2 inh inactive.
`CC(C)(C)c1ccc(OCC(=O)Nc2ccncc2)c(Br)c1` gave KCNQ2 inh inactive, KCNQ2 pot 5.57, Kir21 confirm inactive, HEK293 Tl flux inactive, CHO-K1 Tl ctr inactive, KCNQ1 sel pot inactive, KCNQ2 pot confirm inactive, Kir2-1 sel inactive and KCNQ2 W236L MoA inactive.
For CCOC(=O)C(NC(=O)c1ccccc1Cl)(Nc1ccc(C(F)(F)F)cc1)C(F)(F)F (configuration not stated) the results were KCNQ2 inh inactive.
For CCn1cnc2c1c(=O)n(Cc1nnc3n1-c1ccccc1SC3)c(=O)n2Cc1ccccc1 the results were KCNQ2 inh inactive.
For Fc1ccc(-c2csc(NC(=S)Nc3ccccc3)n2)cc1 the results were KCNQ2 inh inactive, KCNQ2 pot 8.8, Kir21 confirm inactive, HEK293 Tl flux inactive, CHO-K1 Tl ctr 26, KCNQ1 sel pot inactive, KCNQ2 pot confirm inactive, Kir2-1 sel inactive and KCNQ2 W236L MoA inactive.
For COC(=O)CSC1=NS(=O)(=O)c2ccccc21 the results were KCNQ2 inh -7.9, KCNQ2 pot inactive, Kir21 confirm 58% and HEK293 Tl flux inactive.
COc1ccccc1CNC(=O)c1sccc1C was read as KCNQ2 inh inactive.
O=C(COC(=O)C1CCC(=O)N1)Nc1ccc(Oc2ccccc2)cc1 (configuration not stated) was read as KCNQ2 inh inactive, KCNQ2 pot 7.61, Kir21 confirm inactive, HEK293 Tl flux inactive, CHO-K1 Tl ctr 2.8, KCNQ1 sel pot inactive, KCNQ2 pot confirm inactive and Kir2-1 sel inactive.
Clc1ccc(-c2csc3ncnc(Cl)c23)cc1 was read as KCNQ2 inh inactive and KCNQ2 pot inactive.
COc1ccc(/C=C2\CCC/C(=C\C=N\N(C)C)C2=O)cc1 was read as KCNQ2 inh inactive.
Screening COc1ccccc1CNC(=S)NCCc1ccccc1 returned KCNQ2 inh inactive.
`Cc1cc(C)c2cc(C#N)c(N3CCCN(C(=S)NCCCN(C)C)CC3)nc2c1` gave KCNQ2 inh inactive, Kir21 confirm 50% and HEK293 Tl flux inactive.

Assay outcomes as filed in PubChem BioAssay.
